Results taken from the supplement of paper PMC3334620.
Whole data set: some 33,000 sequences, median “E-score (-0.5 to 0.5)” near -0.036, cut for the highest 2% near 0.37. The list comes from a sample in which the highest values are over-represented; it also holds similar and randomly drawn sequences.

These sequences were tested against T1, Yer064c (UniProt P40041) (assay: PBM E-score (8-mer binding enrichment) (E-score (-0.5 to 0.5)); higher = stronger / more preferred TF binding). Conditions: protein concentration: 200 nM; construct: GST-full length.
T1 sequence: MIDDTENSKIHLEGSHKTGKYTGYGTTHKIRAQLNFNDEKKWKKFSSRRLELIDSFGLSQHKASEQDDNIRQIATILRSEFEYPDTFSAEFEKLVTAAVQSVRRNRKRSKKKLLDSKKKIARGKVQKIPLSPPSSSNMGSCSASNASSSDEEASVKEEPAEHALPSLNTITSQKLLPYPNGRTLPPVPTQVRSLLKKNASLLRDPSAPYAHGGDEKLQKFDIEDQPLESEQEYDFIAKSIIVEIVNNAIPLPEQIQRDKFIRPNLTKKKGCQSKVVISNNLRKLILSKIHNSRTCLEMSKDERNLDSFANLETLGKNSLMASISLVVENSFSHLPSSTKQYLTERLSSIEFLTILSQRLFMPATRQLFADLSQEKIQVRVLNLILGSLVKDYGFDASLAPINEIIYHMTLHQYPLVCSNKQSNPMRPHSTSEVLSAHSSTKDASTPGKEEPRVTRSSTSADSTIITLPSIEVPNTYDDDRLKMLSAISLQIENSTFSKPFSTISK
Method: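 Universal 'all 10-mer' protein binding microarrays (Agilent AMADID 015681) probed with GST-tagged S. cerevisiae TFs (full-length or DBD) made by in vitro transcription/translation (PURExpress), about 100-200 nM. Bound TF was detected with fluorescent anti-GST. Each ungapped 8-mer (which stands for itself and its reverse complement) is scored by the PBM enrichment score (E-score), a modified Wilcoxon-Mann-Whitney statistic from -0.5 to +0.5, computed with the Universal PBM Analysis Suite. Scale: above 0.35 generally sequence-specific binding.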

Sequence	PBM E-score
CACTATCC	-0.196
GAGTTCGA	0.185
CCTCATTA	0.0877
GTCAGTCA	0.451
ACCAAGAG	-0.00272
GACTAGTA	0.391
CAGATGAC	0.215
AGGATTTC	-0.125
AAGGAAGG	-0.0955
CTTACTAC	-0.0948
ACGCATGA	0.146
TACTACAA	0.119
CTTATCCC	-0.147
GAGCCATC	0.342
ATATAGTG	0.0402
GCATTTCC	-0.0262
CCTTCTGA	-0.0564
GCTGAGTA	0.212
AGTCAACT	0.424
TCGACCCA	0.0521
CTCATCGA	0.173
CCGTCCTC	-0.281
AGCGAGGC	-0.282
CGCACAAG	0.0388
GCAGACTA	0.309

Sequence	PBM E-score
GTAGAAAC	-0.119
ACCGCCCA	-0.117
AGTAGCTG	0.0121
CCTGATGC	-0.0643
TAAGACTA	0.423
CCCATGCC	-0.231
AAGGACCA	-0.026
CCTTCGCA	-0.293
ATCGAGCA	-0.149
AGTCTTCC	0.432
AGCGTTAG	-0.0809
GGGATTAA	0.166
AATCAGGG	0.271
CCGTCTCA	0.0264
GATCGTAA	-0.068
AAGACTTA	0.33
CACTCAAA	0.107
GCACCCCA	-0.26
AGTCTTTA	0.341
AGGCGACG	-0.346
GGTCACAC	-0.00398
ACCGCGGG	0.0814
GATAATAA	-0.0817
GAGTCAGA	0.472
CTGGCCGC	-0.163

Sequence	PBM E-score
TGCTGAAA	-0.0596
AGAGTCAA	0.436
CTAGTCTA	0.205
GAACTGAC	-0.0132
ATGTATTA	0.0655
TACTCCGA	0.0904
GACTAGCA	0.374
CGCAATCA	0.302
GGTCATAA	0.081
CAGTCGCA	0.15
ACGACTCG	0.394
ACTAATCA	0.403
AGTCACTA	0.469
ATTGATCC	0.0238
GTAAGTCA	0.448
CAAGATTA	0.199
GTGACTGA	0.447
GATAGGCC	-0.339
CACAGATA	-0.0649
ATGGATGG	-0.0396
ACAGCCTC	-0.308
GATCCGCC	-0.041
CAGTGAAA	0.0766
CTGGCATA	-0.0817
ACTTAGTA	0.162

Sequence	PBM E-score
CTCTGGTC	-0.00298
CCGTCATA	0.0861
CGTCAGAC	-0.124
AACTCCAC	-0.115
CATGAGTC	0.481
CACGCAAG	-0.11
ACGAGTAG	0.039
ATGTCTCA	0.414
CGGCGATC	-0.0422
AGCGACGC	-0.273
ACATCGAT	0.00682
AGTAGTCA	0.478
GGTTTACA	-0.0888
AAGTCACC	0.447
CCTTCGTA	-0.15
CTCATGAC	0.381
ACTCAAAT	0.294
AAGTCATG	0.465
CGAGAGTA	0.0908
AACACACC	0.0884
TACTCCAA	0.00552
GGTGAGCA	-0.00163
ATGGGGCG	-0.111
ATGAATCC	0.253
GACTCGTA	0.419

Sequence	PBM E-score
AGGTCACC	0.00721
AGAAGTCA	0.43
CGGTGGGC	-0.341
CTGACGGA	-0.0463
GTCAGTTA	0.0503
CCTAGTCC	0.0749
GCTCACAA	0.0192
AGAGTCCC	0.0408
ATTGAGTC	0.479
CGGCTGCA	-0.189
GACGAGTA	0.178
ACTCATTG	0.382
GACTCAGA	0.458
AGCCACTC	0.0575
ATTGAGTA	0.282
CACGACTC	0.437
TACTAACA	0.0931
AGAGAGTA	0.121
AAGTCGGC	-0.0537
GCGCGGAC	0.0396
GGGAATAA	-0.128
GCCAATAC	-0.222
GGTCAGTA	-0.0314
ACGCTATG	-0.064
ATATAGTC	0.403

Sequence	PBM E-score
CCAGAGGA	0.00907
CAATCAGC	0.317
CATTCATA	0.195
CGCGATAC	-0.206
GAGAATCC	-0.141
CCTTGGTA	0.00702
CGAGAGAC	0.0137
CCCGGACG	-0.193
CGACTAAC	0.43
AGGCAGTC	0.213
AACCGCTA	-0.169
AAGACTCT	0.425
AGCCTAGC	-0.166
AGATGACA	0.116
CCCGCCCC	-0.223
AGGATTCA	0.24
GATTCATA	0.381
ACCGAGTA	-0.0874
CACTAATA	0.134
AGTCAAAG	0.406
CCTAGTCA	0.446
CTAATCAG	0.286
CACTACAA	0.0688
ATTGAATG	0.167
CATTTTGC	-0.0161

Sequence	PBM E-score
AATCATCC	0.468
CTCATGAA	0.202
CCTAATCG	0.0953
GGCACTTA	-0.212
AAATCATA	0.387
TACTACCA	0.00773
ACGTCATG	0.21
GGTCAAGA	-0.0401
TATCATGA	0.256
ATGCCGAG	-0.0321
TAGCCACA	0.14
GGCAACTA	-0.0239
AGCTGTCG	-0.196
ATTTAGTC	0.444
CCAGGATC	-0.0208
CGTATCGA	-0.111
GCGTTGCC	-0.252
TATAATAA	0.115
GAACTCAA	0.145
AGAAGTCG	0.207
AGTCATGC	0.487
AAAAGTCC	-0.0242
GCTGGTGA	0.0962
ACTGTCAA	-0.0537
